Results: PubChem BioAssay AID1159580 (chemical genetic matrix, 2015)
Several values for one entry are separate records, joined by “and”; a condition that tells them apart may be missing. Equal values may be shown once. Hit rate of the full screen: of about 5,500 compounds, about 2,000 (36%) were called active. About 18% were inconclusive and are not listed. No stated cut-off is given here; in the data, active means normalized growth mostly below about 0.91 (no sharp cut-off); inconclusive means no clear call, values can overlap the other calls; inactive means mostly above about 0.92. This is one part of the list.

Assay: chemical genetic growth profiling, strain panel (AID 1159580);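 further: tested at 20 µM; growth read once vehicle control cultures reached saturation at 30 °C; 1 = growth at the plate median or of vehicle wells; lower values mean less growth of the strain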
Settings: S. cerevisiae deletion strains, growth OD

Measured: normalized growth

CCCCCC1C(=O)CCC1CC(=O)O (stereo unspecified)
inactive: locus YAL013W, strain DEP1, active compounds read low 0.997 | locus YAL021C, strain ccr4, active compounds read low 0.984 | locus YAL026C, strain drs2, active compounds read low 0.994 | locus YAL030W, strain snc1, active compounds read low 0.984 | locus YBL061C, strain skt5, active compounds read low 0.988 | locus YBR009C, strain hhf1, active compounds read low 1.01 | locus YBR021W, strain FUR4, active compounds read low 0.991 | locus YBR023C, strain chs3, active compounds read low 0.99 | locus YBR171W, strain sec66, active compounds read low 1 | locus YBR229C, strain ROT2, active compounds read low 1 | locus YBR231C, strain swc5, active compounds read low 1 | locus YBR279W, strain paf1, active compounds read low 0.98 | locus YCL011C, strain gbp2, active compounds read low 0.995 | locus YCL016C, strain dcc1, active compounds read low 0.98 | locus YCL029C, strain bik1, active compounds read low 0.998 | locus YCL061C, strain MRC1, active compounds read low 0.991 | locus YCL069W, strain vba3, active compounds read low 0.995 | locus YCR088W, strain abp1, active compounds read low 0.976 | locus YDL005C, strain med2, active compounds read low 0.982 | locus YDL035C, strain GPR1, active compounds read low 1.01 | locus YDL040C, strain nat1, active compounds read low 0.995 | locus YDL074C, strain BRE1, active compounds read low 1.01 | locus YDL101C, strain DUN1, active compounds read low 1.01 | locus YDL134C, strain PPH21, active compounds read low 1.06 | locus YDL185W, strain tfp1, active compounds read low 0.974 | locus YDL192W, strain arf1, active compounds read low 0.986 | locus YDR001C, strain nth1, active compounds read low 0.986 | locus YDR069C, strain doa4, active compounds read low 1.01 | locus YDR101C, strain arx1, active compounds read low 0.99 | locus YDR137W, strain rgp1, active compounds read low 0.998 | locus YDR150W, strain NUM1, active compounds read low 1.02 | locus YDR159W, strain sac3, active compounds read low 0.997 | locus YDR162C, strain NBP2, active compounds read low 1.04 | locus YDR195W, strain ref2 0.999 | locus YDR297W, strain sur2, active compounds read low 0.988 | locus YDR318W, strain mcm21, active compounds read low 0.992 | locus YDR334W, strain swr1, active compounds read low 0.981 | locus YDR335W, strain msn5, active compounds read low 0.981 | locus YDR388W, active compounds read low 0.994 | locus YDR392W, strain spt3, active compounds read low 0.91 | locus YDR502C, strain sam2, active compounds read low 1.01 | locus YEL003W, strain gim4, active compounds read low 0.987 | locus YEL037C, strain rad23, active compounds read low 0.972 | locus YEL061C, strain CIN8 (second series), active compounds read low 0.984 | locus YEL061C, strain CIN8, active compounds read low 1 | locus YER015W, strain faa2, active compounds read low 0.983 | locus YER016W, strain bim1, active compounds read low 0.984 | locus YER110C, active compounds read low 0.982 | locus YER111C, strain swi4, active compounds read low 0.975 | locus YER155C, strain BEM2 (second series), active compounds read low 0.982 | locus YER155C, strain BEM2, active compounds read low 0.989 | locus YER167W, strain BCK2, active compounds read low 1.01 | locus YFR010W, strain ubp6, active compounds read low 0.987 | locus YGL078C, strain dbp3, active compounds read low 0.988 | locus YGL086W, strain mad1, active compounds read low 0.994 | locus YGL167C, strain pmr1, active compounds read low 0.986 | locus YGL173C, strain kem1, active compounds read low 0.989 | locus YGL227W, strain vid30, active compounds read low 0.998 | locus YGL240W, strain doc1, active compounds read low 0.998 | locus YGL248W, strain PDE1, active compounds read low 0.998 | locus YGL253W, strain hxk2, active compounds read low 0.996 | locus YGR135W, strain pre9, active compounds read low 0.994 | locus YGR252W, strain gcn5, active compounds read low 0.993 | locus YHR013C, strain ard1, active compounds read low 0.972 | locus YHR027C, strain rpn1, active compounds read low 0.98 | locus YHR030C, strain SLT2, active compounds read low 0.992 and 0.982 | locus YHR079C, strain IRE1 (second series), active compounds read low 0.987 | locus YHR079C, strain IRE1, active compounds read low 0.99 | locus YHR094C, strain hxt1, active compounds read low 0.969 | locus YHR129C, strain ARP1, active compounds read low 1 | locus YHR142W, strain chs7, active compounds read low 0.973 | locus YHR200W, strain rpn10, active compounds read low 0.988 | locus YIL066C, strain RNR3, active compounds read low 1.03 | locus YIL073C, strain SPO22, active compounds read low 1.04 | locus YIL125W, strain kgd1, active compounds read low 0.985 | locus YIR030C, strain dcg1, active compounds read low 0.986 | locus YJL092W, strain hpr5, active compounds read low 0.983 | locus YJL095W, strain BCK1 (second series), active compounds read low 0.993 | locus YJL095W, strain BCK1, active compounds read low 1.05 and 0.989 | locus YJL115W, strain asf1, active compounds read low 0.973 | locus YJL129C, strain trk1, active compounds read low 0.961 | locus YJL134W, strain LCB3, active compounds read low 0.991 | locus YJL154C, strain vps35, active compounds read low 0.982 | locus YJL164C, strain tpk1, active compounds read low 0.998 | locus YJL166W, strain qcr8, active compounds read low 0.996 | locus YJL168C, strain set2, active compounds read low 0.991 | locus YJL187C, strain SWE1 (second series), active compounds read low 1.02 | locus YJL187C, strain SWE1, active compounds read low 0.984 | locus YJR043C, strain POL32, active compounds read low 1.03 | locus YJR066W, strain TOR1, active compounds read low 0.967 | locus YKL009W, strain mrt4, active compounds read low 0.972 | locus YKL068W, active compounds read low 0.981 | locus YKL085W, strain MDH1 (second series), active compounds read low 0.992 | locus YKL085W, strain MDH1, active compounds read low 0.992 | locus YKL160W, strain elf1, active compounds read low 0.978 | locus YKL190W, strain CNB1, active compounds read low 1 | locus YKR001C, strain vps1, active compounds read low 0.987 | locus YKR026C, strain gcn3, active compounds read low 0.985 | locus YKR091W, strain srl3, active compounds read low 0.98 | locus YLL001W, strain dnm1, active compounds read low 0.961 | locus YLL026W, active compounds read low 0.994 | locus YLL041C, strain sdh2, active compounds read low 0.989 | locus YLR027C, strain aat2, active compounds read low 0.984 | locus YLR039C, strain RIC1, active compounds read low 1.06 | locus YLR058C, strain SHM2, active compounds read low 1.01 | locus YLR102C, strain apc9, active compounds read low 0.978 | locus YLR113W, strain HOG1, active compounds read low 0.95 | locus YLR221C, strain rsa3, active compounds read low 0.993 | locus YLR258W, strain gsy2, active compounds read low 0.986 | locus YLR262C, strain YPT6 (second series), active compounds read low 0.99 | locus YLR262C, strain YPT6, active compounds read low 1.07 | locus YLR268W, strain sec22, active compounds read low 1 | locus YLR320W, strain mms22, active compounds read low 0.967 | locus YLR330W, strain CHS5, active compounds read low 0.993 | locus YLR342W, strain FKS1 (second series), active compounds read low 1.02 | locus YLR342W, strain FKS1, active compounds read low 0.982 | locus YLR357W, strain rsc2, active compounds read low 0.994 | locus YLR370C, strain arc18, active compounds read low 0.983 | locus YLR371W, strain rom2, active compounds read low 0.987 | locus YLR384C, strain iki3, active compounds read low 0.978 | locus YLR418C, strain cdc73, active compounds read low 0.989 | locus YML016C, strain PPZ1, active compounds read low 0.995 | locus YML032C, strain rad52, active compounds read low 0.987 | locus YML120C, strain ndi1, active compounds read low 0.99 | locus YML124C, strain tub3, active compounds read low 0.985 | locus YMR058W, strain fet3, active compounds read low 0.983 | locus YMR078C, strain ctf18, active compounds read low 1.01 | locus YMR125W, strain sto1, active compounds read low 0.965 | locus YMR129W, active compounds read low 0.989 | locus YMR205C, strain PFK2, active compounds read low 0.969 | locus YMR223W, strain ubp8, active compounds read low 0.994 | locus YMR231W, strain pep5, active compounds read low 0.983 | locus YMR307W, strain GAS1, active compounds read low 1.06 | locus YNL067W, strain RPL9B, active compounds read low 1.04 | locus YNL071W, strain lat1, active compounds read low 0.99 | locus YNL128W, strain TEP1, active compounds read low 1 | locus YNL183C, strain NPR1, active compounds read low 0.931 | locus YNL209W, strain ssb2, active compounds read low 0.995 | locus YNL233W, strain BNI4, active compounds read low 1.03 | locus YNL248C, strain rpa49, active compounds read low 0.99 | locus YNL250W, strain rad50, active compounds read low 0.976 | locus YNL271C, strain bni1, active compounds read low 0.969 | locus YNL298W, strain CLA4, active compounds read low 0.968 | locus YNL307C, strain MCK1, active compounds read low 0.989 | locus YNL322C, strain KRE1 (second series), active compounds read low 0.972 | locus YNR049C, strain mso1, active compounds read low 0.984 | locus YNR052C, strain pop2, active compounds read low 0.975 | locus YOL006C, strain TOP1, active compounds read low 1.02 | locus YOL012C, strain htz1 1.21 | locus YOL147C, strain pex11, active compounds read low 0.986 | locus YOR001W, strain rrp6, active compounds read low 0.997 | locus YOR061W, strain CKA2, active compounds read low 0.996 | locus YOR069W, strain VPS5, active compounds read low 0.993 | locus YOR070C, strain gyp1, active compounds read low 0.99 | locus YOR080W, strain dia2, active compounds read low 0.987 | locus YOR083W, strain WHI5, active compounds read low 0.959 | locus YOR106W, strain vam3, active compounds read low 0.987 | locus YOR136W, strain idh2, active compounds read low 0.982 | locus YOR144C, strain elg1, active compounds read low 0.994 | locus YOR184W, strain ser1, active compounds read low 1.02 | locus YOR231W, strain MKK1, active compounds read low 1.01 | locus YOR265W, strain rbl2, active compounds read low 0.989 | locus YOR270C, strain vph1, active compounds read low 0.961 | locus YOR290C, strain snf2, active compounds read low 0.916 | locus YOR316C, strain cot1, active compounds read low 0.981 | locus YPL051W, strain arl3, active compounds read low 0.982 | locus YPL055C, strain LGE1, active compounds read low 1.06 | locus YPL078C, strain atp4, active compounds read low 0.979 | locus YPL106C, strain sse1, active compounds read low 0.99 | locus YPL240C, strain hsp82, active compounds read low 0.985 | locus YPL256C, strain CLN2, active compounds read low 0.964 | locus YPR119W, strain clb2, active compounds read low 0.988 | locus YPR141C, strain kar3, active compounds read low 0.981 | locus YPR163C, strain tif3, active compounds read low 0.978 | locus YPR167C, strain met16, active compounds read low 0.997 | strain wtn01, active compounds read low 1.01
